Among the data in PubChem BioAssay AID485275 (NMMLSC, 2010) are inhibition values, retold here.

Screen size: about 330,000 compounds; about 1,400 (0.42%) were called active.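 The calls were made as follows: active = plate passing quality check with inhibition over a set limit, or well fluorescence over plate mean plus 4 SD; inactive = the rest.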 The entries come from a sample that favours actives as a whole.

The assay can be described thus: inhibitors of Candida efflux pumps in yeast, primary screen, S. cerevisiae, Nile Red, multiplex (AID 485275).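 Also: Nile Red retained in pooled yeast measured as flow cytometry median fluorescence; 0% = buffer negative control and 100% = Enniatin B positive control; higher means more Nile Red kept so more efflux inhibition.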 Particulars: S. cerevisiae Candida pump triplex, at 10 µM, active compounds read high.
Take `C/C(=N/O)c1ccc2ccc3ccccc3c2c1`: the inhibition (as a rule, the relative decrease from the control value, in per cent) is 0.16% (inactive).

`c1cc2c(cc1CCNC1CCCCCC1)OCO2`: the inhibition is 0.08% (inactive). Next, `O=[N+]([O-])c1cnc2ccc3ccccc3c2c1`: 0.41% (active); `CCN1CC2C3CCC(C)(O3)C2C1` (stereo not given): -0.18% (inactive).

In the case of `CN1CCC(N(C)Cc2cccnc2)CC1`, the inhibition is 0.12% (inactive).

Turning to `COC(=O)C1=C(c2ccc(Cl)c(C(F)(F)F)c2)C[C@@H]2CC[C@H]1N2C(=O)NC1CC1`, the inhibition was -0.03% (inactive). Next, `CCN(CC)c1ccc([N+](=O)[O-])c2cccnc12`: 1.08% (active); `Cc1ccc(-n2c(-c3ccc([N+](=O)[O-])cc3)nc3ccccc3c2=O)cc1`: -0.08% (inactive); `CN(c1ccccc1)c1ccc([N+](=O)[O-])c2nonc12`: -0.18% (inactive). Next, `Clc1ccc2nc3c(c(-c4ccccc4)c2c1)CNCC3`: -0.17% (inactive).
